# Test results as given in PubChem BioAssay.
# Target: Left-right determination factor 2 (Homo sapiens) (UniProt O00292)
# Test: small molecules binding LEFTY2 protein – biochemical, small-molecule microarray, 635 nm fluorescence scan, primary screen (AID 1110)
# Conditions: higher = more signal
# Left-right determination factor 2 (Homo sapiens), sequence (O00292 whole entry, looked up): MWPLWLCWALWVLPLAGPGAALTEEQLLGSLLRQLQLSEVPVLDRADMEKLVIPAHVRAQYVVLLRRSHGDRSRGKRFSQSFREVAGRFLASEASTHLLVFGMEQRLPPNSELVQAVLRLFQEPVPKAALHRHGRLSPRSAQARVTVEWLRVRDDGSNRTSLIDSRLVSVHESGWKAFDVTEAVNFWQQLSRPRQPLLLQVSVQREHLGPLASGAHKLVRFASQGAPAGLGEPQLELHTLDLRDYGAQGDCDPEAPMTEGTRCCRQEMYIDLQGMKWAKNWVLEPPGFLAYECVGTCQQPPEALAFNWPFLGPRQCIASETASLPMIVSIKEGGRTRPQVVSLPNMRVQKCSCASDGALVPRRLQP
row,SMILES,composite z-score
1,COc1cc2c(cc1O)C=[N+](Cc1cccc(OC(F)(F)F)c1)CC2,-0.402
2,CCOC(=O)C=Cc1cc([N+](=O)[O-])ccc1O,-0.609
3,N#Cc1ccc(NN2C(C(O)c3c(F)cccc3Cl)C=CC3C(=O)N(c4ccccc4)C(=O)C32)cc1 (stereo unspecified),0.21
4,O=C1O[C@H](c2ccccc2)[C@H](c2ccccc2)N2[C@H]1[C@@H](C(=O)NC[C@H](O)c1ccccc1)[C@]1(C(=O)Nc3ccccc31)[C@H]2c1ccc(OCCO)cc1,0.119
5,O=C1c2ccccc2[C@](Cc2ccccc2I)(C(=O)NC2CC2)[C@H](c2ccc(CO)cc2)N1C1CCCCC1,0.272
6,CC(C)C[C@@H]1NC(=O)[C@@H]2C[C@H](C(=O)NCCCCCN)[C@H](c3cccc(OCCO)c3)N2C1=O,0.197
7,CCCCCN1CC=CC23O[C@@H]4/C=C\CCCOC(=O)C4[C@H]2C(=O)N(C(CO)C(C)C)[C@@H]3C1=O (stereo partly specified),-0.358
8,O=C(NCc1ccc(F)cc1)[C@H]1C[C@H]2C(=O)N[C@@H](Cc3ccccc3)C(=O)N2[C@H]1c1ccc(O)cc1,-0.469
9,COCC(=C=CC[C@@H](O)c1ccccc1OCCO)C[C@@H](O)c1cc(Cl)cc(Cl)c1O,0.635
10,COCCOC(=O)N1C(=O)[C@@]2(c3cc(C#CC4=CCCCC4)ccc31)[C@H](C(N)=O)[C@H]1C(=O)O[C@H](c3ccccc3)[C@H](c3ccccc3)N1[C@@H]2c1ccc(OCCO)cc1,0.331
11,O=C1OCCC/C=C\[C@H]2OC34C=CCN(Cn5nnc6ccccc65)C(=O)[C@H]3N(CCO)C(=O)[C@@H]4C12 (stereo partly specified),-1.84
12,C=CCOC(=O)[C@H]1[C@@H]2C(=O)O[C@@H](c3ccccc3)[C@@H](c3ccccc3)N2[C@@H](c2ccc(OCCOC(=O)[C@@H]3C[C@@H]4C(=O)N5CCC[C@H]5C(=O)N4[C@@H]3c3cccc(OCCO)c3)cc2)[C@]12C(=O)Nc1ccccc12,0.91
13,CCCCCCC#C[Si](O[C@H](c1ccccc1)c1cn([C@H](CO)Cc2ccccc2)nn1)(C(C)C)C(C)C,-0.154
14,COc1ccc([Si](C)(C)[C@H]2[C@H](CC(=O)N3CCC[C@H]3CO)O[C@@]3(C(=O)N(Cc4cccc(N5C(=O)c6cccc7cccc5c67)c4)c4ccccc43)[C@@H]2C)cc1,0.758
15,CC(C)C[C@@H]1NC(=O)[C@H]2C[C@@H](C(=O)NCCCCCCN(C)C)[C@@H](c3ccc(O)cc3)N2C1=O,1.06
16,CN1C(=O)C2C=CC(C(O)C3CC=CCC3)N(NC(=O)OC(C)(C)C)C2C1=O (stereo unspecified),0.46
17,O=C1OCCC/C=C\[C@H]2OC34C=CCN(CCN5CCOCC5)C(=O)[C@H]3N(CCCO)C(=O)[C@@H]4C12 (stereo partly specified),-0.27
18,Cc1ccc(S[C@]2(C(=O)NCC(F)(F)F)CC(=O)N(C(C)C)[C@@H]2c2ccc(CO)cc2I)cc1,-0.754

row,SMILES,composite z-score
1,CCCCCN1CC=CC23O[C@@H]4/C=C\CCCOC(=O)C4[C@H]2C(=O)N(CCCO)[C@@H]3C1=O (stereo partly specified),-0.174
2,CN(C)C(=O)[C@]1(Cc2ccccc2N=[N+]=[N-])N=C(c2ccc(OCCCO)cc2)O[C@@H]1c1ccccc1,0.104
3,COCCOC(=O)N1C(=O)[C@@]2(c3cc(C#CC4=CCCCC4)ccc31)[C@H](C(=O)Nc1nc3ccccc3s1)[C@H]1C(=O)O[C@H](c3ccccc3)[C@H](c3ccccc3)N1[C@@H]2c1ccccc1OCCO,0.938
4,CN1C(=O)C2C=CC(C(O)c3cccs3)N(Nc3ccccc3)C2C1=O (stereo unspecified),0.0032
5,CCc1oc(CC[C@@H](CO)NC(=O)NCCn2cc(C3(O)CCCCC3)nn2)c(C(=O)OC)c1C(=O)OC,0.905
6,C=C[C@H](COC(C)=O)N(C(=O)OC(C)(C)C)S(=O)(=O)c1ccc(Br)cc1,0.467
7,C[N+](C)(C)CCCCNC(=O)[C@H]1C[C@H]2C(=O)N[C@@H](Cc3ccccc3)C(=O)N2[C@H]1c1ccc(O)cc1,0.686
8,CCOC(=O)[C@H]1C/C=C/C[C@H](C(=O)OCC)C(=O)O[C@H]2[C@@H](OC)O[C@H](CO)[C@@H](OC(=O)Nc3cccc(F)c3)[C@@H]2OC1=O,-0.169
9,NCCCCCNC(=O)[C@@H]1C[C@@H]2C(=O)N[C@@H](Cc3ccccc3)C(=O)N2[C@@H]1c1cccc(OCCO)c1,-0.178
10,C=CCOC(=O)[C@H]1[C@@H]2C(=O)O[C@@H](c3ccccc3)[C@@H](c3ccccc3)N2[C@@H](c2ccc(OCCOC(=O)[C@@H]3C[C@@H]4C(=O)N[C@@H](CCCCN(C)C)C(=O)N4[C@@H]3c3ccc(O)cc3)cc2)[C@]12C(=O)Nc1ccc(I)cc12,0.698
11,CC(C)C[C@H]1NC(=O)[C@@]23C(=O)N[C@@H](Cc4ccccc4)C2[C@H](C)[C@@]2(C)O[C@H]2C3/C=C/C/C=C\CNC(=O)[C@H](Cc2ccccc2)NC1=O (stereo partly specified),0.452
12,CCOC(=O)[C@H]1CC=C2CC1C(=O)N1CCC[C@@H]1[C@@H]2O[Si](C)(C)C(C)(C)C (stereo partly specified),0.377
13,COc1ccc([Si](C)(C)[C@H]2[C@H](CC(=O)N3Cc4ccccc4C[C@H]3CO)O[C@@]3(C(=O)N(Cc4ccc(N5CCC5=O)cc4)c4ccccc43)[C@@H]2C)cc1,1.22
14,O=C1C2C=CC(C(O)C(c3ccccc3)c3ccccc3)N(n3cnnc3)C2C(=O)N1Cc1ccccc1 (stereo unspecified),-0.164
15,O=C(O)[C@@]1(CCS(=O)(=O)c2ccccc2)COC(c2ccc(OCCCO)cc2)=N1,-0.691
16,C[C@]1(C(=O)NC2CC2)c2ccccc2C(=O)N(Cc2cc(C(F)(F)F)cc(C(F)(F)F)c2)[C@H]1c1ccc(CO)cc1,0.122
17,CCCC[C@@H]1C[C@H]1[C@@H](NC(=O)c1ccco1)c1ccc(C(=O)OC)cc1,-0.423
18,O=C1O[C@H](c2ccccc2)[C@H](c2ccccc2)N2[C@H]1[C@@H](C(=O)Nc1nc3ccccc3s1)[C@]1(C(=O)Nc3ccc(C#CCCO)cc31)[C@H]2c1ccc(OCCO)cc1,0.436
